# Test results taken from the supplement of paper PMC6555819.
# How the values were obtained:
# Assay in all cases: PBM binding z-score (relative to random genomic background probes); higher = stronger binding; sequences stand for … in GC…GCGATTGACAGCGTAGAATGAAGG
# [1] = tested on: PPARg:RXRa DBDmut IVT, anti-RXR (DBD mutation: RXRa K156A/R161A, NR concentration 270 nM, RXRa partner concentration 90 nM)
# How it was run: (§1)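 Each nuclear receptor dimer, without ligand, was incubated for 1 h on custom Agilent 4×180K protein-binding microarrays. Binding was detected with antibodies against each partner (one per run), and scanned fluorescence was regression-normalized. The binding z-scores are referenced to random human genomic background probes.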
# [2] = tested on: PPARg:RXRa IVT, anti-PPARg (NR concentration 270 nM, RXRa partner concentration 90 nM)
# How it was run: as §1
# [3] = tested on: PPARg DBDmut:RXRa IVT, anti-PPARg (DBD mutation: PPARg1 K132A/R137A, NR concentration 270 nM, RXRa partner concentration 90 nM)
# How it was run: as §1
# [4] = tested on: PPARg DBDmut IVT, anti-PPARg (DBD mutation: PPARg1 K132A/R137A, NR concentration 270 nM)
# How it was run: as §1
# [5] = tested on: PPARg homodimer (NR concentration 180 nM)
# How it was run: as §1
# [6] = tested on: PXR:RXRa (NR concentration 270 nM, RXRa partner concentration 90 nM)
# How it was run: as §1
# [7] = tested on: PXR homodimer (NR concentration 270 nM)
# How it was run: as §1
# [8] = tested on: RARa:RXR (NR concentration 270 nM, RXRa partner concentration 90 nM)
# How it was run: as §1
# [9] = tested on: RARa homodimer (NR concentration 270 nM)
# How it was run: as §1
# [10] = tested on: RARb:RXRa (NR concentration 270 nM, RXRa partner concentration 90 nM)
# How it was run: as §1
Sequence,PBM binding z-score [1],PBM binding z-score [2],PBM binding z-score [3],PBM binding z-score [4],PBM binding z-score [5],PBM binding z-score [6],PBM binding z-score [7],PBM binding z-score [8],PBM binding z-score [9],PBM binding z-score [10]
CGTCCAGGGTCAAAGGTCAGTGAAGAGATGACGG,2.45,5.28,0.657,0.0677,3.17,6.94,0.868,8.37,1.58,5.63
TGTCAAAGTTCAAAGGTAACGGAAGTATCCACAC,0.604,4.88,1.63,2.48,3.69,5.74,3.74,6.93,1.65,5.07
TCTAGTGGGTCACGGAGGTCACACACGACGGGTA,7.01,7.92,1.74,0.78,4.58,5.92,5.35,6.43,2.44,4.78
TCTTGTAAATCAACAGGAGGTTAAGAAAGATCGA,1.98,0.596,0.712,0.346,0.585,1.13,0.241,1.26,0.881,0.847
AACTCTAGGTAAAGTTCAGTGAAAGATCGATAGA,2.44,2.21,0.224,0.266,0.953,1.71,1.53,1.14,0.544,2.73
CCTGCTAGGTGAATGGTCAGCTAAAGCAGCTCGC,3.48,2.62,-0.739,-1.37,-0.377,-0.698,-0.722,-0.44,-1.03,1
TCTCAGAGGACACGAAAGGTCAGAGCTCGACATC,1.77,1.57,-0.124,-0.022,3.62,4.28,0.423,4.62,1.56,4.44
GCGACTGGGGCAAAGCAGGTTTCCATAAGGTTGG,4.2,3.02,-0.184,-0.615,-0.0282,-0.473,-0.449,-0.165,-0.557,0.376
TTACCAGGGTGAGCTGAGGTCGTTGATCCAACTC,0.596,1.4,-1.02,-0.726,0.323,5.42,0.925,2.13,-0.657,1.24
ACAATGAGGTTATACGTAGATCAGGGAAGAAAGT,2.72,1.93,1.33,1.68,0.816,1.19,0.655,1.82,0.312,1.69
CCTACTGAGCCATCAGGTCATTGATATCAACGTT,1.16,1.31,0.489,-0.632,2.1,2.1,1.55,2.21,1.53,1.81
ATCGAAAGGTCGAAGGGGAGTATACCCACCCGAA,-0.023,1.38,1.29,0.309,1.15,2.21,0.32,2.79,0.273,3.73
TCATATAGGTAAAAGGGGAAAGTCGGTGTGGTAA,4.82,3.69,1.31,1.21,1.73,0.624,0.862,1.17,2.27,0.958
CGAACTAGGTCAAGGACAGCGAATCTCCGCACGC,7.76,8.26,2.54,2.03,1.63,1.06,0.0262,1.9,0.554,3.81
AATACAGGGTCATCGGAGGCCAGAGTACGCACAG,2.24,4.03,1.88,1.83,2.39,5.97,0.898,4.9,1.32,4.47
TCTTGAAGATCAAAGGTTAAGAAAGCCGAAGCCT,1.75,1.72,0.267,0.871,1.22,2.3,0.147,3.49,0.254,2.07
ATCGAAAGGTCTACGAGGTGAGTATACACCGTTT,-0.371,1.17,0.797,0.317,0.182,0.409,0.194,1.17,0.434,1.81
CCTACTGGGGCATAAGGTTACCATAAGCCAGCCC,4.53,5.02,0.0293,-0.184,1.28,0.306,0.0136,1.42,0.103,1.74
CCTACTGGGCCATTCAGAGGTCATTTATCATATG,3.98,4.38,1.61,0.342,2.27,4.91,2.24,4.44,0.704,2.79
GCTAGCAGGCCATTTCGGTCACTCAATGACGGGC,0.656,0.325,-0.625,-0.867,-0.364,-0.577,-0.577,-0.28,-1.42,1.07
ATACCAAGCTGATCGTGAGGTCGTTGATACTAAC,-0.185,0.0581,0.404,0.536,0.45,1.49,1.06,1.26,0.317,0.454
ATATGTAGGTTAGCGGGTCATTCAGTTTGCGCAT,7.62,7.02,2.14,1.79,2.58,3.07,5.07,2.89,1.16,2.31

Sequence,PBM binding z-score [1],PBM binding z-score [2],PBM binding z-score [3],PBM binding z-score [4],PBM binding z-score [5],PBM binding z-score [6],PBM binding z-score [7],PBM binding z-score [8],PBM binding z-score [9],PBM binding z-score [10]
CCTATTAGTTGACCATAAGGGCAACCGTAGCTCG,0.583,0.704,0.408,0.82,1.76,0.746,0.617,0.869,1.7,1.66
TCTAGCAGGCCAGAGGGGCACTCAAGAGGTACGG,0.959,-0.0435,-0.531,-0.834,-0.877,-0.511,-0.673,-0.329,-0.905,0.329
CCTAGCAGGTCAATCTGGGTCACTCAAGGCTTGA,5.78,6.18,1.08,-0.626,2.33,5.31,0.0416,4.45,0.436,3.96
AGAACGAGGGCACGCTGGGTTGATAGCAGAGTAG,3.63,3.69,1.12,0.143,0.498,1.25,0.183,1.17,0.372,2.41
TCATATAGGTAATACACGTGAAAGTCGGCATCTA,3.9,2.2,1.1,1.42,1.33,0.683,0.547,0.919,1.56,0.414
GCATATAGGTAATACAAGCTGAAAGTCCGATTGT,3.93,2.4,0.865,0.595,0.219,-0.13,-0.000493,0.243,0.388,-0.475
ATACCAAGGTGATCGTGATGTCGTTGATACTAAC,0.486,0.996,0.919,1.1,0.247,-0.038,0.104,0.057,0.517,0.325
TAGCCTAGGTCATGCGGGCCAGAATAGTGTCGGC,1.69,2.9,-0.0114,-0.646,0.886,1.66,-0.503,2.58,-0.8,3.83
CGTCCAAGGACAGAGAGGTCAGTGAATGCCGAGT,0.0804,0.561,-0.629,-1.01,1.79,3.01,3.16,2.48,0.679,3.33
ATATCTAGGTTAAGGGTCATTCAGGTTGGTTCGC,7.59,8.2,6.43,4.16,4.9,5.61,3.45,5.91,3.76,3.98
TCAAGTAGGTTAGGGGCATTCAGAATGGCGTCGA,4.59,3.94,0.0234,0.234,1.35,1,0.86,0.878,0.676,1.51
CCTCGGAGGACAGAAGGTCAGAGCAGTCCGCTTT,0.416,0.276,-1.6,-1.82,1.18,2.83,-0.373,2.41,0.42,3.25
CCTACTGGGCCAAAAAGGTCATGGATGCCGATAA,3.31,4.16,0.474,-0.298,4.05,4.81,0.732,5.53,1.87,4.27
AGAACGAGGGCACGTTGAGTTGATAGCAGAGTAG,3.79,3.75,0.741,-0.039,0.701,1.33,0.471,0.629,-0.287,2.42
TAGCCTGGGTCATTGGGCCAGTATAGTACGCATC,1.27,3.57,0.337,-0.475,0.764,1.44,-1.02,2.07,-0.67,3.34
TTACCAAGGTGCGCTGAGGTCGTTGATCCAACTC,-0.264,0.111,-0.817,-0.343,-0.175,2.58,1.74,1.4,-0.803,0.681
CGAACTAGGTCACGAAAGGTCAAAGTCGAATGAC,8.45,8.7,0.767,1.32,5.63,7.14,3.35,7.72,2.82,5.68
CGAACGAGGGCATGAGTTGATAGCGAATGCCGAT,3.22,2.24,-0.216,-0.415,0.483,0.461,-0.235,0.351,-0.349,1.97
CCTACTGGGCCATCAGGTAATTGATATCAACGTT,4.07,4.05,-0.379,0.313,0.173,-0.337,-0.167,-0.328,-0.0481,0.0726
TCTATTAGTTGAGTAGGGCAACCGAAACAGCGGA,2.19,2.75,0.301,0.883,0.0171,-0.0938,-0.0884,0.248,-0.221,0.507
ATCTGTAGGTAAAGATAGTTCAGTGAATGCAAAT,1.63,1.5,0.849,0.832,0.977,1.03,0.786,0.946,0.896,0.675
AATAAAGGGTCACTAGGCCAGAGTAGGTACGAAT,4.52,6.06,1.89,1.25,2.96,3.13,0.43,4.07,1.9,5.16
